# In PubChem BioAssay AID1159506 (National Center for Advancing Translational Sciences (NCATS), 2015):
# Whole data set: some 59,000 sequences, median the read-out near -0.00055, cut for the lowest 2% near -2. This excerpt belongs to a sample that is enriched for the lowest values.
# Assay: Identification of proteins required for the processing of the EWS-FLI1 nascent transcript;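 further: robust z of luciferase light less the median z of siRNAs with the same seed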
# Conditions: TC32 Ewing sarcoma NR0B1-luc vs CMV-luc (EWS-FLI1 target promoter against control promoter), 48 h; screened at 20 nM (by protocol)
# In short: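 Readout: OneGlo luminescence, 48 h post-transfection, TC32-NR0B1-luc vs TC32-CMV-luc in parallel. siRNA 20 nM final, RNAiMax lipid, 600 cells/well; z-score-MAD transformed, then seed-adjusted.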
row,Sequence,seed-corrected z-score
1,AAACGUACAUGAUGGGAGC against GPR155,-0.807
2,UGUUGUAGCACUCCAACGC against PRKDC,-4.34
3,ACAGGGACAAUGUAGGAAG against PRSS47,-2.17
4,UUUUCAAACAGGUAACAGC against ATM,0.359
5,AAACUGCUUCCGGACAUUG against ACAD8,-1.71
6,UACCUAUUUAGCAUAUUGG against GRIN2B,1.13
7,AAGGAUAUGAAGGUAAUUC against ZNF518A,-0.0667
8,UUUGACGAAAUGGGAAUCC against OMD,-0.258
9,UUUGUAAGGUUGCUGAUCG against CLIP1,0.221
10,UCGUCUUCGCUUUAUAUCC against EFR3A,-3.4
11,UUUGUUCAAGGUUAAUCCC against LRRC27,0.333
12,UGACUCAAAACUACCAUCC against CCNA2,-0.751
13,AUCAUUAUCCUUCUCAUCC against IRF6,-0.561
14,UUACCUGCAGAAACCUUCU against MUC1,-2.32
15,UCUGUAACAUGCGGAGUUC against M1AP,-0.631
16,UGCUUGUCUCGGUUAAUGC against NCF2,-0.104
17,AAUUCGCAAAGAAUGAUGC against CNN1,0.159
18,UUUCGGCACUGCAAAGUCG against ATP10A,0.235
19,AUGGUGACAAUUGAACUCC against IGF1R,-1.36
20,AGAGGUUGUACAUUCUUCG against SESN2,-2.47
21,UGACUGACACUUUCAAAGC against SHC1,-0.358
22,AAAGAUGCAACCAAUGCUC against CDK3,-0.134
23,UUCGAUAGUCUGUUUCUGC against SLK,-2.56

row,Sequence,seed-corrected z-score
1,UGAUGUUCAGCAUCUUCUC against UBTF,-0.484
2,UGAUGUACUCCACUGAUGC against TFEC,-0.552
3,UUGAAGUUUUCAAUUGUGC against CYSLTR2,-0.797
4,UGAUAUAUGAAUUGGAGUC against CDKN3,-0.146
5,UGUAUUACAAUAUUCCUUC against LACE1,-0.00635
6,UAGGAAACCAAGCACAUCU against SH3BGRL,1.88
7,AUAGGAAGAACUCUGUUUG against SCHIP1,-2.03
8,AAUUCAUCCAUGAUUCUGC against FAM134B,-0.291
9,UAAUGUACACCACAUUGGG against FAM198B,-2.46
10,UUUAUCAUUAGGGCUAGGG against DHRS4L1,0.864
11,ACACGGGCAAUGGAUUUCC against RPL35,-0.426
12,AUCUGUACAAAUCUCUUUG against ZNF140,-0.593
13,UUGGUGAAUAGUCUCUUUC against RPS2P45,-0.275
14,AAUGAAAUAGUGCUGUUUG against KCTD1,0.318
15,UAAGGUUCGGAUAUGGGUA against C9orf24,-0.108
16,AGCUGGUCAAUGUAGUCGC against MAPK11,0.202
17,UUGGGUAGUAGCAUAGCCU against SYNC,-2.19
18,AAGGUUGAGAGAUGUAGCU against SPANXA1,1.05
19,UUAUGUAUCAUUGGAACCA against LOC388780,0.0558
20,UCCUUUAGCACCUUCACCG against RAD23A,-2.73
21,AACAGCUCUCUGGUAAGCG against RPS23P8,-0.758
22,UCUGUUCGAAAGUCAAAGC against SRBD1,-0.955
23,UCAAUAACCAUGAAGAUGC against FAM162A,0.76

row,Sequence,seed-corrected z-score
1,AUCGUCAUAUCUACCAUUG against USP34,-1.15
2,UAGGUUGGAGAAUUGUUCC against T,-0.372
3,UUCCGUUGAUUCUUUCUCC against KAT5,-1.63
4,ACGGAUUCUAGUUUAGAUG against KIAA0232,2.72
5,UAUUUCUCGAUUAUCUUCA against ICA1L,-1.21
6,UGAGUACCCAUGGUUGGAG against KY,-1.24
7,ACAGAUAUAGGAGAAAGCC against NUMBL,0.00267
8,AAAGUGAACAUCGGGUCCC against LILRA4,-0.351
9,UAUCUUGAUCUGCCUCUCC against HOXB6,0.291
10,UUAUCUCCAGCUAUGCUGU against LOC440292,1.49
11,UCCUUGUCGAACAUGAGCC against NTNG2,-2.93
12,UAUGUACUUCUGACAAGUC against RNF125,0.00921
13,UAUAGUGAAGAGAUAUGCC against ADGRL2,0.229
14,UUAGCAUGAUGAUCAAGGC against LIN28B,0.22
15,UAUGGAACUGUAUAUAGGA against EVA1C,0.1
16,AAGGUGUUCACGUAGGCUG against CLN3,-2.78
17,UGUUUGAUCUGUAAAAUGG against C15orf32,-1.58
18,UAUCUGAGGAGUUCUGACC against SLC22A2,0.452
19,ACAGGUGCAAACAAAGAGC against TMEM167B,-2.18
20,UCUUUAGGAAUGUAAAGCC against SKIV2L2,0.824
21,UUUCUUCCUGUGCACGUCA against OXCT2,-0.277
